# Source: PubChem BioAssay
# TGFb inhibitor – blocks TGF-b signaling; HepG2 CAGA-GFP TGF-b/SMAD3 reporter, GFP fluorescence, 18 h; TGF-beta stimulated, 500 pg/mL final; AID 588855; 1.2% of 410,000 active; Potency, µM (titrated, usually from 46.1 µM), for inactives: top-dose activity, negative = inhibition, hits mostly inhibitors; also: % is scaled to controls: 0 for no effect and ±100 for the full control effect; nearly all actives have a fitted effect of over 65% in size
#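 Read-out: total well GFP (ex488/em500-530) summed from mean per-cell fluorescence. Cells: HEPG2 CAGA-GFP, 1% FBS DMEM, 18 h at 37 degrees C with 500 pg/mL final TGF-beta. Unstimulated wells served as the full-inhibition control; stimulated DMSO wells = 0%.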
# Nrf2 inh – inhibitors of Nrf2 signaling; A549 ARE-Fluc reporter, luciferase luminescence, 18-24 h; Potency, µM (top dose mostly 46 µM), inactives show at the top dose activity change, negative = inhibition, most hits filed as inhibitors; 2.1% of 360,000 active; also: % is scaled to controls: 0 for no effect and ±100 for the full control effect; nearly all actives have a fitted effect of over 60% in size
#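 Cells were seeded and rested 2 h, then exposed to compounds for 18-24 h. CellTiter-Fluor was read first as a viability measure. BugLite was added 15 min before the final luminescent read of ARE-luciferase activity in A549 cells.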
# HepG2 tox – kills HepG2 cells in TGF-b inhibitor counter-screen; HepG2 CAGA-GFP viability, ATP luminescence, 18 h; Potency, µM (doses to about 46.1 µM), for inactives: at the top dose activity change, negative = cytotoxicity, usual class: cytotoxic; 0.76% of 410,000 active; AID 588856
#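 CellTiter-Glo luminescence gave cytotoxicity after 18 hours at 37 degrees C. The cells were HepG2 CAGA-GFP in 1% FBS DMEM, stimulated with 500 pg/mL TGF-beta after compound addition. %Activity was normalised to no-cell wells (complete cell-killing) and DMSO (no toxicity), and curves were fitted and classified.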
# ATXN2 expr inh – reduces ATXN2 reporter expression in HEK-293 cells. HEK-293 ATXN2-luciferase reporter, luminescence, 24 h. Potency, µM (doses to about 57 µM), for inactives: at the top dose activity change, negative = inhibition, usual class: inhibitors. 0.72% of 360,000 active. AID 1745845; also: % is scaled to controls: 0 for no effect and ±100 for the full control effect; nearly all actives have a fitted effect of over 55% in size
#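 qHTS (up to 57 uM final) was run with 24 h compound exposure of reporter cells at 37 °C. Each well was multiplexed: SteadyGlo luminescence measured ATXN2-luciferase expression after a fluorogenic Gly-Phe-AFC viability readout (25 uM final).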
# ATXN viability – viability counter-screen for ATXN expression inhibitors. 0.49% of 400,000 active. S2 cells (HEK-293 line with an ATXN2-luciferase reporter) viability, CellTiter-Fluor protease fluorescence, 24 h. Potency, µM (highest dose often 56.7 µM), actives largely listed as cytotoxic; also: nearly all actives have a fitted effect of over 40% in size
# A549 tox – kills or reduces viability of A549 cells in Nrf2 counter-screen; A549 ARE-Fluc cells, CellTiter-Fluor viability, 18-24 h; Potency, µM (doses to about 46 µM), for the others: at the top dose activity change, negative = cytotoxicity, most hits filed as inhibitors; 0.16% of 390,000 active; AID 504648; also: % is scaled to controls: 0 for no effect and ±100 for the full control effect
#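 A549 ARE-Fluc cells in 5% FBS OPTI-MEM, 5000 cells/well, rested 2 h then exposed to compounds in concentration-response for 18-24 h at 37 °C. Viability by CellTiter-Fluor fluorescence (Ex 405/Em 525) after 30 min; luciferase luminescence (BugLite, 15 min, RT) read afterwards.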
# * = called active by the depositor; i = inactive; ? = inconclusive; · = no result given; ! = not active in a repeat; [ ] = remark or other dose. Rows were chosen to be rich in hits. Some 3.8% of all compounds tested hit in one or more screens of this group. Calls follow the shape of the dose curve; as a rule, active = well fitted curve in the direction sought with a large enough effect; inconclusive = small, poorly fitted or top-dose-only effect, or another doubt; inactive = no such curve, though single readings can be large; an effect the other way counts as inactive or inconclusive. Potency is read from the fitted curve at half-maximal effect.
SMILES,TGFb inhibitor,Nrf2 inh,HepG2 tox,ATXN2 expr inh,ATXN viability,A549 tox
Cc1c(C(=O)N(Cc2ccccc2F)C2CCS(=O)(=O)C2)oc2ccc(F)cc12 (centres undefined),-1%,-28%,-30%,·,·,-8%
C=CCNC(=O)COC(=O)COc1ccc(Cl)cc1,2%,5%,1%,5%,i,-2%
CN(c1ccccc1)S(=O)(=O)c1cccc(NC(=O)COc2ccccc2)c1,-4%,?,0%,·,i,8%
C[C@H]1CN([C@@H](C)CO)C(=O)c2cccc(NC(=O)Nc3ccc(C(F)(F)F)cc3)c2O[C@@H]1CN(C)C(=O)Nc1ccc(F)cc1,?,16µM*,-89%,20µM*,13µM*,?
Cc1ccc(N(C)C(=O)Cn2cc(S(=O)(=O)N3CCCC3)c(S(=O)(=O)N3CCCC3)c2)cc1,1%,14%,2%,6%,i,-2%
Cc1c(C(=O)N2CCN(c3ccccn3)CC2)sc2ncnc(N3CCN(c4ccccc4)CC3)c12,2%,-14%,-20%,-9%,i,1%
CSc1ccc(Cl)c(C(=O)NCCOc2ccccc2)c1,15%,?,14%,2%,i,18%
CNC[C@H]1OCc2ccccc2-c2ccccc2C(=O)N([C@@H](C)CO)C[C@H]1C,0%,·,4%,2%,i,·
O=C(c1ccc(Cl)c(S(=O)(=O)N2CCOCC2)c1)N1CCN(c2ccccc2)CC1,-1%,-5%,-14%,-1%,i,6%
C=C[C@]1(C)C=C2C(=O)[C@@]3(O)OC(=O)[C@@]4(CCCC(C)(C)[C@H]34)[C@@]2(O)CC1,?,·,5.6µM*,1.6µM*,1.8µM*,·
COc1ccc(C)cc1NC(=O)c1ccccc1NS(=O)(=O)c1cccc2cccnc12,2%,0%,5%,20%,i,-2%
Cc1ccc(CCNc2nc3c(S(=O)(=O)c4ccccc4)nnn3c3ccsc23)cc1,37%,-2%,3%,·,·,5%
CCOC(=O)c1cc(C)n(CC2CCC(C(=O)Nc3cccc(C(C)=O)c3)CC2)c1C (centres undefined),14µM*,9%,-25%,·,·,5%
O=S(=O)(NCc1ccccc1)c1ccc(NC(=S)NCc2ccco2)cc1,?,?,11µM*,·,i,2%
CCCCn1c(=O)[nH]c(=O)c2c1nc(Cn1ncc(Cl)c(Cl)c1=O)n2CCC,6.3µM*,7%,11µM*,?,?,-4%
Cc1occc(=O)c1OC(=O)Nc1ccc(Cl)c(Cl)c1,10µM*,?,-66%,-5%,?,-17%
COc1ccccc1NS(=O)(=O)c1cccc(C(=O)N2CCN(Cc3ccc4c(c3)OCO4)CC2)c1,-26%,6%,-12%,8%,i,5%
CC1C(=O)N(Cc2cn(CCC3OCCCO3)nn2)CCS(=O)(=O)N1Cc1ccc(-c2ccc(Cl)c(Cl)c2)cc1 (centres undefined),?,·,-38%,25µM*,25µM*,·
CC1(C)CC(=O)C(C(C2=C(O)CC(C)(C)CC2=O)c2ccc(Br)s2)C(=O)C1 (centres undefined),10µM*,2%,-3%,?,?,0%
Cc1cc(N2CCCC2)c(F)cc1/C=C\[N+](=O)[O-],11µM*,-9%,-44%,1%[11.3 µM],·,0%
CC(=O)Nc1ccc(S(=O)(=O)N2CCN(Cc3csc(C)n3)CC2)cc1,?,4%,-3%,0%,?,-3%
N#C/C(=C(/O)CCl)c1nc2ccccc2[nH]1,10µM*,?,-31%,?,?,?
CC1=C(CC(=O)c2ccc(Cl)cc2)C(=O)c2ccccc2C1=O,13µM*,?,13µM*,66%,i,?
Cc1ccc(C(=O)N(C)CCOc2ccccc2)cc1S(=O)(=O)N1CCCCC1,?,21µM*,-20%,-24%,?,-17%
CC(C)(C)C1CCC2(CC1)C(C#N)=C(SCC(=O)Nc1ccccc1)NC(=O)C2C#N (centres undefined),7.1µM*,·,10µM*,?,?,?
SMILES,TGFb inhibitor,Nrf2 inh,HepG2 tox,ATXN2 expr inh,ATXN viability,A549 tox
COc1ccc(C2=Nn3c(nnc3-c3ccccc3O)SC2)c(OC)c1,·,6%,·,·,·,4%
COc1ccccc1CNC(=O)c1ccc(N2CCCC2)c(NC(=O)NCc2ccc(F)cc2)c1,10%,·,9%,2%,i,1%
COc1ccc(CCNc2oc(-c3ccc(OC)c(OC)c3)nc2C#N)cc1,-2%,23µM*,-15%,-9%,i,-9%
CO[C@@]12[C@@H]3N[C@@H]3CN1C1=C(C(=O)C(N)=C(C)C1=O)[C@@H]2COC(N)=O,?,10µM*,-27%,1.3µM*,?,?
COc1ccc(CC(=O)Nc2c(C(=O)N3CCN(c4ccccc4OC)CC3)oc3ccccc23)cc1OC,7%,-23%,1%,-23%,i,-12%
O=C(c1ccc(Cl)cc1)N(c1ccccn1)C1CCCCC1,-4%,1%,-17%,-26%,i,1%
COc1ccc(S(=O)(=O)Nc2ccc3c(c2)C(=O)N([C@H](C)CO)C[C@H](C)[C@@H](CN(C)C(=O)NC2CCCCC2)O3)cc1,?,-3%,6%,4%,i,-7%
Cc1cc(O)cc(O)c1/C=N/NC(=O)c1ccc2c(c1)OCCO2,-1%,·,-18%,·,i,·
C[C@@H]1CN([C@H](C)CO)C(=O)c2cc(NC(=O)Nc3ccc(C(F)(F)F)cc3)ccc2O[C@H]1CN(C)Cc1ccc(Cl)c(Cl)c1,11µM*,?,-111%,?,13µM*,?
C=CCN1C(=O)C(CC(=O)Nc2ccc(OCCC)cc2)N(CCCN2CCN(Cc3ccccc3)CC2)C1=S (centres undefined),?,18µM*,-93%,?,?,?
COc1ccc(NC(=O)c2ccc([N+](=O)[O-])o2)cc1,11µM*,28%,-68%,4%,i,-8%
